SMILES strings stand for the structures. About 83,000 compounds went through this panel and 20% of them were active in at least one assay; those are over-represented in the sample as a whole.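 For each line, cells grew in 96-well plates with the test compound present at a single concentration for 48 hours.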 Calls of active or inactive are those of the source. The calls were made as follows: active = growth percent below 10; inactive = the rest.

The subject of this test is HL-60(TB) leukemia. Description: NCI-60 one-dose screen, 48 h (100 = growth as untreated, 0 = no growth, -100 = all killed). As to conditions: 10 µM unless noted.
As for `Cc1ccc(N)cc1CN1C(=O)c2ccccc2C1=O`, the growth is 107% (inactive).

For the compound `NC(=O)c1c(NC(=O)c2cccc(C(F)(F)F)c2)sc2c1CCC(=O)C2`, the growth was -11.6% (active).

For `COc1ccc2c(c1)CC/C(=C\c1cncc(Br)c1)C2=O`, the growth is 100% (inactive).

Take `CC(=O)Nc1nc(C)c(C(=O)NNC(=O)Nc2ccccc2)s1`: the growth is 108% (inactive).

As to `O=S(=O)(N=C1C(Cl)=C(Cl)C(=NS(=O)(=O)c2ccccc2)C(Cl)=C1Cl)c1ccccc1`, the growth is 48.5% (inactive).

`COc1cc(OC)c(/C=C/c2cc[n+](C)c3ccccc23)c(OC)c1`: the growth is -25.6% (active).

As for `NN=C(c1ccc(Cl)cc1)c1ccc(Cl)cc1`, the growth is 131% (inactive).

As for `N#Cc1c(-c2ccccc2)cc(-c2ccccc2)n(CCCCCCC(=O)O)c1=O`, the growth was 105% (inactive).

As to `CCCCCCCCCCCCCCCC1=NCCN1`, the growth is -15.6% (active).

Consider `c1ccc(-c2cc3n4c(-c5ccccc5)nn(-c5ccccc5)c4cnc-3n2)cc1`, for which the growth was 120% (inactive).

On to `Nc1nc(N)c2c(n1)NC(c1cccc(Nc3ccnc4cc(C(F)(F)F)ccc34)c1)CC(c1ccc(F)cc1)=N2` (stereo not given), for which the growth was 17.8% (inactive).

`O=C(Nc1ccccc1)Nc1ccc2cc3ccc(NC(=O)Nc4ccccc4)cc3nc2c1`: the growth was 50.9% (inactive).

On to `CCn1c2ccc(O)cc2c2c(C)c3c[n+](C(C)C)ccc3c(C)c21`, for which the growth was 70.3% (inactive).

Consider `Oc1ccccc1N=Cc1c(O)ccc2ccccc12`, for which the growth is 8.97% (active).

Regarding `CC(=O)OC[C@]12CC[C@@H]([C@@H](C)c3nnc(-c4ccncc4)o3)[C@@H]1[C@H]1CC[C@@H]3[C@@]4(C)CC[C@H](OC(C)=O)C(C)(C)[C@@H]4CC[C@@]3(C)[C@]1(C)CC2`, the growth was 61.1% (inactive).

`COc1ccc(Nc2c3c4c(cccc4[nH]c2=O)C(=O)c2ccccc2-3)cc1`: the growth is -60.4% (active).

As to `O=C(O)c1cc2c(s1)C(=O)c1sccc1C2=O`, the growth is 10.9% (inactive).

As to `O=CN1N=C(c2ccc(Cl)cc2)CC1c1cccc(Nc2ccnc3cc(C(F)(F)F)ccc23)c1` (stereo not given), the growth is 31.6% (inactive).

As to `CCn1c(SCC(=O)N/N=C(\C)c2ccc(Cl)cc2)nc2c1c(=O)n(C)c(=O)n2C`, the growth is 101% (inactive).

On to `CCN1CCN(CCCN(C[C@H]2Cc3ccccc3CN2)[C@H]2CCCc3cccnc32)CC1`, for which the growth was 62.8% (inactive).

Take `CC(C)C(=O)OCCOc1ccc(C(C)(C)C)cc1`: the growth was 107% (inactive).

Consider `COc1ccc(/C=N/NC(=O)c2cnn3c2NC(c2ccccc2)C3)cc1OC` (stereo not given), for which the growth is 36.4% (inactive).

Regarding `C=CCSC(CC)(CC)C(=O)NC`, the growth is 89.3% (inactive).

With `CC(=O)c1c(C)nc(SCC(=O)Nc2ccc(Cl)cc2)n1-c1ccc(Cl)cc1`, the growth was 86.6% (inactive).

Regarding `COc1ccc(-c2nc(SCC(=O)Nc3ccc(C(C)=O)cc3)[nH]c(=O)c2C#N)cc1`, the growth is 88.2% (inactive).

For `COc1cc2c(Nc3ccc(NC(=O)Nc4ccc(Cl)c(C(F)(F)F)c4)c(Cl)c3)ncnc2cc1OCCCN1CCN(C)CC1`, the growth is -56.4% (active).

With `CSc1nc2c(c(=O)n1C)C(c1ccccc1)C1=C(N2)/C(=C/c2ccccc2)CCC1` (stereo not given), the growth was 12.8% (inactive).

In the case of `Cc1cc2c(-c3nc4ccccc4n3C)c(O)c(O)cc2c(O)c1-c1c(C)cc2c(-c3nc4ccccc4n3C)c(O)c(O)cc2c1O`, the growth was 76.7% (inactive).

In the case of `Nc1nc(N)c2cc(NCc3ccc(Cl)c(Cl)c3)ccc2n1`, the growth was -65.7% (active).

Regarding `Cc1ccccc1NC(=O)c1sc2nc(C)c(C(C)O)cc2c1N` (stereo not given), the growth is -14.8% (active).

Turning to `O=[N+]([O-])c1ccc(Oc2cccc3c(Oc4ccc([N+](=O)[O-])cc4[N+](=O)[O-])cccc23)c([N+](=O)[O-])c1`, the growth was 99.9% (inactive).

On to `COc1ccc(/C=N/c2cc(C(C)(C)C)nn2-c2ccccc2)cc1`, for which the growth was 88.3% (inactive).

On to `N#Cc1c(NC(=O)c2cccs2)[n+]([O-])c2cc(C(F)(F)F)ccc2[n+]1[O-]`, for which the growth was 89% (inactive).

Consider `Cc1ccc2nc(NC(=O)CSc3nc(Cl)c(C#N)c(-c4ccccc4)n3)sc2c1`, for which the growth was 94.9% (inactive).

As to `COc1ccc(-c2nc3sccn3c2/C=C/C(=O)c2c[nH]c3ccccc23)cc1`, the growth is 117% (inactive).

With `CCS(=O)(=O)Nc1cccc(Nc2c3cccc(C)c3nc3c(C)cccc23)c1OC`, the growth was -16.4% (active).

`FC(F)(F)c1ccc(-c2cnc(Cl)nc2NCc2cc(C(F)(F)F)cc(C(F)(F)F)c2)cc1`: the growth was 5.98% (active).

In the case of `O=C(/C(Br)=C/c1ccccc1)c1ccccc1`, the growth was -2.59% (active).

In the case of `C[C@]12CC[C@H]3[C@@H](CC=C4C[C@@H](O)CC[C@@]43C)[C@@H]1CC[C@@H]2C(=O)C/C=N/O`, the growth was 78.9% (inactive).

`N#CC1=C(N)Oc2c(ccc3ccccc23)C1c1cccs1` (stereo not given): the growth is -29.6% (active).

The values are drawn from PubChem BioAssay (NCI).
